Molecules are shown by their SMILES. The campaign covered roughly 75,000 compounds. About 20 (0.03%) were called active. The call rests on the fitted dose curve; in most records, active means well fitted inhibition curve with a large enough effect; inconclusive means small, poorly fitted or top-dose-only effect; inactive means no such curve, though single readings can be large or run the other way. Only a sample is shown.

Here are results for 52 molecules from PubChem BioAssay AID892 (National Center for Advancing Translational Sciences (NCATS), 2007).
On the % scale 0 is the no-effect control and ±100 the full control effect.

Breast cancer type 1 susceptibility protein (Homo sapiens), sequence (P38398 whole entry, looked up): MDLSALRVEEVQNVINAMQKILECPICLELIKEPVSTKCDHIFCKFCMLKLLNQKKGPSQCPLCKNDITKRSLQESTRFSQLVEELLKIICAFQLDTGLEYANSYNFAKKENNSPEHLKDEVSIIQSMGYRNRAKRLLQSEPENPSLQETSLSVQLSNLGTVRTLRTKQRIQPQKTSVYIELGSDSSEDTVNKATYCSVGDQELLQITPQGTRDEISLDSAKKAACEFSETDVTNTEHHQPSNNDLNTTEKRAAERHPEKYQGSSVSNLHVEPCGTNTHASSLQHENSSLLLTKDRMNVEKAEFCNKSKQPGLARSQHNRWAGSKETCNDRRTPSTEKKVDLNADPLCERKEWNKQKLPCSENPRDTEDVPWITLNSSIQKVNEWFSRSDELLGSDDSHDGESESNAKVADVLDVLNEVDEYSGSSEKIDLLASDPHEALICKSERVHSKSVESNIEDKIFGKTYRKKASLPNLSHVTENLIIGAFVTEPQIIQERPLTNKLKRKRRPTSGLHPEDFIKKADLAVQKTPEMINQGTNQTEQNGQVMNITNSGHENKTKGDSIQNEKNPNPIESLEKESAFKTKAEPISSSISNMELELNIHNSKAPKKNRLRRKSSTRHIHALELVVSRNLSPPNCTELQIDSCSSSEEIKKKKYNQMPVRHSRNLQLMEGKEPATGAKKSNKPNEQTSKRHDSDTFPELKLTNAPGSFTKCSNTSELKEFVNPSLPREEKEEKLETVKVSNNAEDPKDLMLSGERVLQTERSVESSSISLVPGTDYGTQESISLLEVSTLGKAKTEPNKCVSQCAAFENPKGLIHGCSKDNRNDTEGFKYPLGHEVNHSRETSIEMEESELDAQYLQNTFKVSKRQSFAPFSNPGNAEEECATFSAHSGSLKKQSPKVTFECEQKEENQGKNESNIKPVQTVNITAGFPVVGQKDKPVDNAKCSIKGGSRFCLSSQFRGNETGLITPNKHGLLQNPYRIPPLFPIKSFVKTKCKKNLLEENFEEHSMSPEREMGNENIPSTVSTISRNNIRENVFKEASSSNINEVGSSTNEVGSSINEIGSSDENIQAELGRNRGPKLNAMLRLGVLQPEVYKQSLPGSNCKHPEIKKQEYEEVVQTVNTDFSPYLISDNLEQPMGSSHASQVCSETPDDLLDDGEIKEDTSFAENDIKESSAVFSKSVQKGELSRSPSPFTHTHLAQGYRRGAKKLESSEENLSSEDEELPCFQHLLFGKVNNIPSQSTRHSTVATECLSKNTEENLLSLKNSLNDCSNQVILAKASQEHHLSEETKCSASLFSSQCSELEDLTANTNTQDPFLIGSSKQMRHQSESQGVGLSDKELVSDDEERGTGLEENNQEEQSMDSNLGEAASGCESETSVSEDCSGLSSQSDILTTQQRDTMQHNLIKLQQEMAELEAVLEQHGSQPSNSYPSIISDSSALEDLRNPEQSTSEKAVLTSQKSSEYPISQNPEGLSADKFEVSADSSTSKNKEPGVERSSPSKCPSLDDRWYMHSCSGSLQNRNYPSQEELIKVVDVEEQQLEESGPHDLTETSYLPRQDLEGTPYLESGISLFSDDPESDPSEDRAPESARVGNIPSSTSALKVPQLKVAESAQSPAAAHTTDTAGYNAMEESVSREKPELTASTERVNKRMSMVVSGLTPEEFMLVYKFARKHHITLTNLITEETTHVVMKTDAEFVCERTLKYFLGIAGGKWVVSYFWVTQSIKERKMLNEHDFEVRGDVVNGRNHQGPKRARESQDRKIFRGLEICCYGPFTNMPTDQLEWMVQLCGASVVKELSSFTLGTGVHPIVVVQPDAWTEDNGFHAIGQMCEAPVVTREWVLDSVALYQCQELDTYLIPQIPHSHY

This test has as its target Breast cancer type 1 susceptibility protein (Homo sapiens) (UniProt P38398). The test is described as follows: qHTS Assay for Inhibitors of BRCT-Phosphoprotein Interaction (Red Fluorophore). The following applies: BRCT-phosphopeptide binding, red fluorescence polarization; series mostly up to 76.9 µM. Here is the method:
NIH Molecular Libraries Screening Centers Network [MLSCN]
NIH Chemical Genomics Center [NCGC]
PI Name: Natarajan, Amarnath; University of Texas
A complex of BRCT (C-terminal portion of BRCA1, MW ~35 kDa, His-tagged) and fluorescently labeled pBACH1 phosphorylated 10 aa peptide fragment of BACH1, a helicase implicated in DNA repair, is incubated with library members. Inhibitors of BRCT-pBACH1 binding are detected by a decrease in the fluorescence polarization (FP) of the fluorophore. In order to minimize the effect of fluorescence artifacts and to increase the overall robustness of the screen, the compound library members were incubated in separate reactions with rhodamine-labeled probe-protein complexes. Protein and labeled probes were supplied by Dr. Amarnath Natarajan, Department of Pharmacology and Toxicology, University of Texas Medical Branch Galveston, TX.
Assay Buffer: 16mM Na2HPO4, 4 mM NaH2PO4, 150 mM NaCl, 1 mM EDTA, 1 mM DTT, 0.02% NaN3, and 0.01% Tween 20 at pH 7.3.
Assay Controls: 100 nM TAMRA labeled decapeptide dispensed into columns 3 and 4 to generate negative control (full inhibition of
binding, -100 % activity). 100 nM labeled decapeptide/100 nM protein in columns 1, 2, 5 - 48. Titration of unlabeled decapeptide control (from 10 mM, then 1:2 dilution in duplicate) pin-transferred to column 2, rows 1 to 16. Column 1 is neutral.
Three uL of reagents were dispensed to 1536-well Greiner black solid-bottom plates. Compounds and controls (23 nL) were transferred via Kalypsys PinTool. The plates were incubated for 12 min at room temperature, and then read on ViewLux (Perkin-Elmer) High-throughput CCD imager using BODIPY for the rhodamine-labeled decapeptide probe polarization filter sets. During dispense, reagent bottles were kept submerged into 4 deg C water bath and all liquid lines were covered with aluminum foil to minimize probe and protein degradation. All screening operations were performed on a Kalypsys robotic system (Kalypsys, Inc., San Diego, CA) containing one RX-130 and two RX-90 anthropomorphic robotic arms. The timing and order of assay plates passing through the screening system were adjusted such that each compound library plate was assayed against the fluorescein- and rhodamine-labeled assay systems at immediately adjacent time points.
As to `CCOC(=O)Nc1ccc2c(c1)N(C(=O)CN1CCN3CCCC3C1)c1ccccc1CC2` (configuration not stated), the activity change, negative = inhibition entry is “inactive”.
Next, `COc1ccc(C)cc1-n1nnnc1SCC(=O)c1cc(C)n(Cc2ccco2)c1C`: “inactive”; `O=C(CN1CCN(c2ccccc2F)CC1)c1ccc2c(c1)OCO2`: “inactive”.
Regarding `COc1ccc(OC)c(NC(=O)CN2CCN(C(=O)c3ccco3)CC2)c1`, the activity change, negative = inhibition result was “inactive”.
Consider `COCCn1nnnc1C(c1ccccc1Cl)N1CCN(c2ccccc2OC)CC1` (configuration not stated), for which the activity change, negative = inhibition result is “inactive”.
On to `COC(=O)[C@@H]1C[C@@]2(O)[C@H](O)[C@H](O)[C@H](O)C[C@H]2N1CC1CCCCC1`, for which the activity change, negative = inhibition entry was “inactive”.
Consider `CC(C)Oc1ccc(C2NC(=O)NC2=O)cc1` (configuration not stated), for which the activity change, negative = inhibition entry was “inactive”.
`O=C(CN(Cc1ccccc1)C(=O)c1ccc2c(c1)OCCO2)NCc1ccc2c(c1)OCO2`: the activity change, negative = inhibition entry was “inactive”.
Under `CC(=O)N1CCC2(CCCN(Cc3ccccc3)C2)CC1` stands “inactive”.
Turning to `COc1ccccc1NC(=O)CSc1nnc(Cc2cccn2C)n1-c1ccc(F)cc1`, the activity change, negative = inhibition result is “inactive”.
As for `O=C(CSc1ncccn1)NC(=O)NCc1ccccc1`, the activity change, negative = inhibition result was “inactive”.
Consider `Cc1ccsc1C(=O)OCC(=O)c1cc(C)n(CC2CCCO2)c1C` (configuration not stated), for which the activity change, negative = inhibition result is “inactive”.
`COc1ccc(NC(=O)CCNC(=O)Cn2ccc3ccccc3c2=O)c(OC)c1`: the activity change, negative = inhibition entry is “inactive”.
As for `Cc1ccccc1CSc1nnc(-c2cccnc2)n1N`, the activity change, negative = inhibition result was “inactive”.
In the case of `COc1cc(C(=O)N(Cc2ccc(N(C)C)cc2)C2CCS(=O)(=O)C2)cc(OC)c1OC` (configuration not stated), the activity change, negative = inhibition result is “inactive”.
Consider `CCCCCCN(C(=O)CCCCCN1C(=O)NC(c2ccc(C(F)(F)F)cc2)C(C(=O)OCc2ccccc2)=C1C)C(C(=O)NCCCC)c1ccc(OCC(=O)OC)c(C(=O)OC)c1` (configuration not stated), for which the activity change, negative = inhibition entry was “inactive”.
For the molecule `CC1CCc2sc3nc(N4CCN(CCO)CC4)n4ncnc4c3c2C1` (configuration not stated), the activity change, negative = inhibition entry was “inactive”.
Take `Cc1ccc(NC(=O)N2CCC(C(=O)NCc3ccc(F)cc3)CC2)cc1`: the activity change, negative = inhibition result was “inactive”.
With `CC(CCC(=O)O)C1CCC2C3C(O)C[C@@H]4CC(O)CC[C@@]4(C)C3CC[C@@]12C` (some centres not stated), the activity change, negative = inhibition entry is “inactive”.
`Cn1c(=O)c2[nH]c(NCC3CCCO3)nc2n(-c2ccccc2)c1=O` (configuration not stated): the activity change, negative = inhibition result is “inactive”.
Turning to `FC(F)(F)c1cccc(Nc2ncnc3ccccc23)c1`, the activity change, negative = inhibition entry was “inactive”.
Regarding `CCOC(=O)C1CCN(C(=O)Nc2ccc(Cl)cc2)CC1`, the activity change, negative = inhibition entry is “inactive”.
Regarding `CCS(=O)(=O)N1CCC(C(=O)N2CCN(c3ccccc3)CC2)CC1`, the activity change, negative = inhibition entry is “inactive”.
Regarding `CCN(CC)CCNC(=O)C1c2ccccc2C(=O)N(C)C1c1cn(C)c2ccccc12` (configuration not stated), the activity change, negative = inhibition entry is “inactive”.
As for `CCCCC(=O)Nc1cc(C)c2c(=O)oc3ccccc3c2n1`, the activity change, negative = inhibition result was “inactive”.
`COc1ccc(CCNC(=O)CSc2nnc(-c3cccc(F)c3)o2)cc1OC`: the activity change, negative = inhibition entry is “inactive”.
Next, `COC(=O)C1=C(C)OC(N)=C(C#N)C1c1cc(OC)ccc1OC` (configuration not stated): “inactive”; `C[C@H](CCC(=O)NCC(=O)O)[C@H]1CC[C@H]2[C@H]3[C@@H](C[C@@H](O)[C@]12C)[C@]1(C)CC[C@H](O)C[C@@H]1C[C@@H]3O`: “inactive”; `CCOc1ccccc1NC(=O)c1cc(S(=O)(=O)N2CCC3(CC2)OCCO3)ccc1F`: “inactive”.
For `COC(=O)CC1C(C)(C)C(OC(C)=O)C2CC3=C4CC(=O)OC(c5ccoc5)[C@]4(C)CCC3[C@@]1(C)C2=O` (some centres not stated), the activity change, negative = inhibition result was “inactive”.
For `CCOc1cc(CO)ccc1OCC(=O)N1CCCCC1`, the activity change, negative = inhibition entry is “inactive”.
For `O=C(Nc1nc2cc3c(cc2s1)OCCO3)c1cccc(S(=O)(=O)N2CCOCC2)c1`, the activity change, negative = inhibition result was “inactive”.
Take `CN(C(=O)COc1nnc(-c2cccs2)c(-c2cccs2)n1)c1ccccc1`: the activity change, negative = inhibition entry was “inactive”.
In the case of `COCC(C)n1c(SCc2ccc(C(=O)OC)o2)nc2ccccc2c1=O` (configuration not stated), the activity change, negative = inhibition entry is “inactive”.
As to `CO[C@H]1COC(=O)[C@@H](OCc2ccccc2)/C=C\[C@H](C)[C@@H](OC)COC(=O)[C@H](OCc2ccccc2)/C=C\[C@@H]1C`, the activity change, negative = inhibition is 3% [at 15.4 µM] (inactive).
Regarding `CCC(c1nnnn1C1CCCC1)N1CCN(C(=O)c2ccco2)CC1` (configuration not stated), the activity change, negative = inhibition result was “inactive”.
Next, `CC1CCCCN1CC(=O)NCc1ccc2c(c1)OCO2` (configuration not stated): “inactive”.
Regarding `O=C(NCc1ccccn1)c1c(O)c2c([nH]c1=O)CCCC2`, the activity change, negative = inhibition result was “inactive”.
Under `O=C(CC1OC(=O)c2ccccc21)NC1CCCCC1` (configuration not stated) stands “inactive”; under `COc1ccc(-c2nc(CS(=O)CC(=O)NCc3ccccn3)c(C)o2)cc1` (configuration not stated), “inactive”.
For the molecule `Cc1nnc(SCc2cc(=O)[nH]c(N3CCN(Cc4ccccc4)CC3)n2)s1`, the activity change, negative = inhibition entry was “inactive”.
Regarding `CC(C)NC[C@H](O)c1ccc2ccccc2c1`, the activity change, negative = inhibition entry is “inactive”.
Next, `Cc1nc2nc3c(cn2n1)C(=O)CC(c1ccccc1)C3` (configuration not stated): “inactive”; `COCCCNC(=O)Cn1cc(C(=O)C2CC2)c2ccccc21`: “inactive”.
For the molecule `CN(c1ccc(C(=O)N2CCc3ccccc3C2)cc1)S(C)(=O)=O`, the activity change, negative = inhibition entry was “inactive”.
Consider `COCCCNC(=O)COc1cc(C)c(Cl)c(C)c1`, for which the activity change, negative = inhibition entry is “inactive”.
`Cc1cccc(OCc2nnc(SCC(=O)N3CCN(C(=O)c4ccco4)CC3)n2C)c1C`: the activity change, negative = inhibition result is “inactive”.
On to `CCCOC(=O)Nc1sc2c(c1C(=O)OCC)CCC2`, for which the activity change, negative = inhibition entry is “inactive”.
`CCOC(=O)c1cnc(-n2nc(C)cc2C)nc1-n1nc(C)cc1C`: the activity change, negative = inhibition entry was “inactive”.
Regarding `CN(C(=O)CSc1nnnn1-c1ccccc1)C1CCCCC1`, the activity change, negative = inhibition entry is “inactive”.
Next, `Cc1ccc(Cn2ccc(NC(=O)c3cc(C(C)C)on3)n2)cc1`: “inactive”; `COc1ccccc1N1CCN(C(=O)c2c(-c3c(Cl)cccc3Cl)noc2C)CC1`: “inactive”.
